# Results published in PubChem BioAssay AID1851 (National Center for Advancing Translational Sciences (NCATS), 2009).
# The whole screen tested about 16,000 compounds, of which about 5,700 (36%) were called active. About 24% were inconclusive and are not listed. Some of the results follow. Values without a mark were called inactive. The call rests on the fitted dose curve; in most records, active means well fitted curve in the direction sought with a large enough effect; inconclusive means small, poorly fitted or top-dose-only effect, or effect the other way; inactive means no such curve, though single readings can be large or run the other way.
# Target: Cytochrome P450 1A2 (Homo sapiens) (UniProt P05177)
# Test: Cytochrome panel assay with activity outcomes
# Conditions: recombinant CYP, pro-luciferin dealkylation, luminescence, p450-cyp1a2; series mostly up to 57.1 µM
# On the % scale 0 is the no-effect control and ±100 the full control effect.
# Cytochrome P450 1A2 (Homo sapiens), sequence (P05177 whole entry, looked up): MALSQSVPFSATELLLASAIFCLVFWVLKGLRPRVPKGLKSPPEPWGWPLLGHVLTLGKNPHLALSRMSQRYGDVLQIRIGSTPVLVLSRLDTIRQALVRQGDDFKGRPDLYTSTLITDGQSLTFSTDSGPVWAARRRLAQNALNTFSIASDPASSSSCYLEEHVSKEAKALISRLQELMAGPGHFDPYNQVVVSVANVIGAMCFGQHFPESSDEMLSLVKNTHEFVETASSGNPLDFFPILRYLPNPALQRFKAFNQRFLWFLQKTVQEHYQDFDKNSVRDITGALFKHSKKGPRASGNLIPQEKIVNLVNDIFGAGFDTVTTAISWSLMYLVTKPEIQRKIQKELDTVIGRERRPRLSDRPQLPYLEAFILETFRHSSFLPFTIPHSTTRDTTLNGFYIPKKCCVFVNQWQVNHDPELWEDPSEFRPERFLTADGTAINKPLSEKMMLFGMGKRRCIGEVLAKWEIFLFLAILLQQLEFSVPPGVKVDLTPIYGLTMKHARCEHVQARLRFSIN
SMILES,AC50,"activity, negative = inhibition"
COc1ccc(CCN2C(=O)C(Oc3ccccc3C)C2c2ccc3c(c2)OCO3)cc1OC (stereo unspecified),inactive,–
CCCC(=O)n1nc(-c2cccnc2)nc1N,5.01 µM (active),–
COc1ccc(CN2C(=O)c3ccccc3C(/C=N\OCc3ccc(F)cc3)C2=O)cc1 (stereo unspecified),12.6 µM (active),–
Fc1ccc(Nc2ncnc3ccc(-c4ccoc4)cc23)cc1,1 µM (active),–
CN(C)c1ncc2ncc(=O)n(CCc3ccccc3)c2n1,0.794 µM (active),–
COc1ccccc1N1CCN(C(=O)/C=C/c2ccc3c(c2)OCO3)CC1,25.1 µM (active),–
CC1(C)C(=O)NC2=C1C(=O)C(=O)c1ccccc12,3.16 µM (active),–
COc1cccc(Nc2ncc3nc(C)c(=O)n(-c4ccccc4)c3n2)c1,5.01 µM (active),–
COc1ccc(CCN=CC2=C(O)CC(C)(C)CC2=O)cc1,inactive,–
O=C1C2CCC(C(O)C2)N1Cc1ccccc1 (stereo unspecified),inactive,–
COc1cccc(C2=CC(c3ccccc3)n3nnnc3N2)c1 (stereo unspecified),1.12 µM (active),–
Cc1cc(Br)ccc1NCc1ccccn1,1.12 µM (active),–
COc1cc(/C=C(\C#N)C(N)=O)cc(CSc2nc3ccccc3s2)c1O,1.26 µM (active),–
O=C(NC1CCCCC1)c1sc(=S)n2c1[nH]c(=O)c1ccccc12,3.16 µM (active),–
CCn1cc(-c2nnnn2-c2ccc(Cl)cc2)c(=O)c2ccccc21,inactive,–
Fc1cc2nc(-c3ccncc3)[nH]c2cc1F,2 µM (active),–
Cc1ccc2c(c1)nnn2C1CCN(S(=O)(=O)c2ccc(C(=O)N3C(C)CCCC3C)cc2)CC1 (stereo unspecified),inactive,–
C/C(=N\NC(=O)c1[nH]c2c([N+](=O)[O-])cc(C)cc2c1-c1ccccc1)c1cccnc1,1.26 µM (active),–
CN(C)c1ccc(-c2cncnc2Nc2ccc(F)cc2)cc1,0.501 µM (active),–
COc1ccc(-n2nc3cc(C)c(NC(=S)NC(=O)c4ccccc4C)cc3n2)cc1,inactive,–
Nc1ccc(N(c2ccccc2)c2ccc(N)cc2)cc1,17.8 µM (active),–
CCN(CC)CCCN(Cc1cc2ccc(C)c(C)c2[nH]c1=O)C(=O)NC1CCCCC1,inactive,–
O=C1c2ccccc2N[C@H](c2cc(Cl)cc(Cl)c2O)N1CCc1ccccn1,–,5.81% [at 2.29 µM]
O=C(O)/C(=C\c1ccc(O)cc1)c1cccc2ccccc12,–,-10.8% [at 11.4 µM]
Cc1ccc([N+](=O)[O-])cc1N=C(c1cccc([N+](=O)[O-])c1)N1CCOCC1,inactive,–
COc1ccc(C[C@@H]2C(=O)N[C@H](C)C(=O)N(C)[C@@H]3Cc4ccc(cc4)Oc4cc(ccc4O)C[C@H](C(=O)N[C@@H](C)C(=O)N[C@H](C)C(=O)N2C)N(C)C3=O)cc1,–,-16.4% [at 11.4 µM]
